# From PubChem BioAssay
# Hits are enriched below; roughly 4.2% of the tested compounds scored in any of these assays.
# RecA intein inh: blocks M. tuberculosis RecA intein splicing; 0.75% of 290,000 active; inhibition, % (no concentration beside the values); cell-free RecA intein splicing, fluorescence; P9WHJ3; in the data active means inhibition above about 30%
# FBA Mtb inh: Mtb fructose-bisphosphate aldolase inhibition | P9WQA3 | purified M. tuberculosis FBA, fluorescence read-out | inhibition, % at 1 µM | 2.3% of 360,000 active | AID 588726; in the data active means inhibition above about 27%
# Target sequence (P9WQA3 whole entry, looked up): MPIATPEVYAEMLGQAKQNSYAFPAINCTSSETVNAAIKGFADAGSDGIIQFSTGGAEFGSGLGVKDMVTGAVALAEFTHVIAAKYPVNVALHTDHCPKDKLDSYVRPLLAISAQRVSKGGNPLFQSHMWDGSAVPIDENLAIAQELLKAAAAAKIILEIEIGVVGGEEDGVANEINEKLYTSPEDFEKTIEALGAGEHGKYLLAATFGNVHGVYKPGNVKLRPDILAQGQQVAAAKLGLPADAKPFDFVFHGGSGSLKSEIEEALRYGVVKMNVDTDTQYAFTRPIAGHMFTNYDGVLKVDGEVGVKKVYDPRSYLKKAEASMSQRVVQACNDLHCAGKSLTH
# GDH-TPI counter: inhibits GDH-TPI coupling enzymes, artifact for Mtb FBA screen. GDH-TPI coupled enzyme counterscreen, NADH absorbance. inhibition, % at 4.8 µM. 1.2% of 360,000 active. AID 588335; in the data active means inhibition above about 30%
# BJeLR lethal: BJeLR cell viability loss | 0.17% of 300,000 active | BJeLR (HRASV12) viability, CellTiter-Glo ATP luminescence, 48 h | AID 1554 | inhibition, % (no concentration beside the values); in the data active means inhibition above about 50%
# PrPC TRFRET: inhibitors of human cell surface prion protein PrPC; TR-FRET read-out; inhibition, % at 13.8 µM; 0.43% of 370,000 active; in the data active means inhibition above about 24%
# Hits are given with their value; - = inactive; . = no result shown; + = active, no number.
SMILES,RecA intein inh,FBA Mtb inh,GDH-TPI counter,BJeLR lethal,PrPC TRFRET
COc1ccccc1Oc1c(C)oc2c(CN3CCOCC3)c(O)ccc2c1=O,-,180.5,-,-,-
Nc1c(-c2ccc(Cl)cc2)cnn1-c1cc(C(F)(F)F)cc(C(F)(F)F)c1,-,+,-,-,-
COC(=O)CSc1nc(N)c2c3c(sc2n1)CCCC3,-,-,-,-,-
CCc1cc(=O)oc2cc(C)c(CN3CCCC3)c(O)c12,-,-,-,-,-
CCOC(=O)Cc1csc(NC(=O)CSc2nc(-c3ccccc3)c(C#N)c(=O)[nH]2)n1,-,-,-,-,-
Cc1c(Cl)c(=O)oc2cc(OCC(=O)NCc3cccs3)ccc12,.,37,-,-,-
Cc1nc(/C=C\C(=O)O)c2cc(C)oc2n1,-,+,-,-,-
CCCCOCCCNC(=O)C[C@H]1C[C@@]2(C(=O)OC)C(=C[C@H](C(C)(C)C)O[C@@H]2C)N(Cc2ccco2)C1=O,.,.,.,.,-
COc1ccc2c(=O)cc(-c3ccccc3F)oc2c1,-,-,-,-,-
O=C(NN=Cc1ccc([N+](=O)[O-])cc1)c1ccncc1,.,-,40,.,-
O=c1oc2cc(O)ccc2c2oc3cc(O)ccc3c12,-,+,35,-,-
O=c1c(-c2n[nH]c(=S)o2)cccn1Cc1ccccc1,-,-,-,-,-
COCCN(C(=O)COC(=O)c1ccccc1Nc1ccccc1)c1c(N)n(Cc2ccccc2)c(=O)[nH]c1=O,-,-,-,-,-
COc1ccc(Nc2cc3n(c(=O)n2)CCc2cc(OC)c(OC)cc2-3)cc1,-,-,-,-,-
O=C(CSc1nc2ccccc2c(=O)[nH]1)Nc1ccc([N+](=O)[O-])cc1,.,-,38,.,-
COC(=O)c1cc2c(c3c4cc(OC)ccc4n(S(=O)(=O)c4ccc(OC)cc4)c13)C(=O)N(Cc1ccccc1)C2,.,.,.,.,-
O=C(c1cc(C2CC2)on1)N(C1CCCCC1)C1CCOCC1,.,.,.,.,-
CC1=C(C#N)c2nc(N)c(C#N)c(C)c2/C1=C\c1ccc(C)cc1,33,.,.,-,.
O=C1N/C(=N/N=C/c2ccc(O)cc2)SC1Cc1ccccc1 (stereo not given),-,-,62,-,-
Nc1ccc2c(C(F)(F)F)cc(C(F)(F)F)nc2n1,-,+,-,-,-
O=C(N/N=C/c1ccncc1)c1cc([N+](=O)[O-])cc([N+](=O)[O-])c1,-,-,-,-,-
COc1cccc(CNC(=O)C2CCCN(S(=O)(=O)c3ccc4c(c3)C(C)(C)C(=O)N4C)C2)c1 (stereo not given),-,-,-,-,-
N#CC1=C(N)n2c(s/c(=C\c3ccco3)c2=O)=C(C#N)C1c1ccco1 (stereo not given),-,-,33,-,-
Brc1ccc(CSc2nnc(SCc3ccccc3)s2)cc1,.,.,.,.,-
Cc1ccc(C(=O)N/N=C\c2ccc[nH]2)cc1[N+](=O)[O-],-,-,48,-,-
SMILES,RecA intein inh,FBA Mtb inh,GDH-TPI counter,BJeLR lethal,PrPC TRFRET
CC(=O)c1ccc(Nc2cc(C)nc3c(C)cc(C)cc23)cc1,-,-,-,-,-
CCN(c1ccccc1)S(=O)(=O)c1cc(C(=O)Oc2ccc3c(C)cc(=O)oc3c2)ccc1C,-,+,-,-,-
Cn1c(-c2ccccc2)c(C(=O)CC#N)c2ccccc21,-,-,-,-,-
Cc1ccccc1-c1ccc2c(c1)[C@@H]1C[C@H](N(C)C(=O)c3ccco3)[C@H]([C@H](C)O)CN1CC2,.,.,.,.,-
O=C(CSc1nnc(-c2cccs2)n1Cc1ccco1)Nc1ccc(OCc2ccccc2)cc1,.,.,.,.,-
N#Cc1nc(-c2cccc(Cl)c2)oc1NCc1cccnc1,-,141,-,-,-
COc1ccc(/C=N\NC(=O)c2c(C)nc3ccc(Br)cn23)cc1,-,-,43,-,-
Cn1c(O)c(N=NC(=O)CNC(=O)c2cccnc2)c2ccccc21,-,-,39,-,-
O=C(NCc1cccnc1)c1ccc(NC(=O)c2cccc([N+](=O)[O-])c2)cc1,-,-,-,79,-
COCCCNC(=O)c1cc2cc3cc(OC)ccc3nc2o1,-,122,-,-,-
Cc1ccc(/C=N/NC(=O)c2n[nH]c3c2CCCC3)cc1,-,-,-,60,-
CCCC/C=C1/[C@H](CC)N(C)C2=N[C@@H](c3ccccc3)CC(=O)N21,.,.,.,.,-
O=C(NCc1cc(C(F)(F)F)ccc1Cl)c1cccc2c1C(=O)c1ccc(N3CCC(N4CCCCC4)CC3)cc1S2(=O)=O,.,-,-,.,46
CSc1cnc2c(=O)n(C)c(=O)[nH]c2n1,-,130,-,-,-
COc1ccc(/C(O)=C2\C(=O)C(=O)N(Cc3ccco3)C2c2cc(OC)ccc2OC)cc1 (stereo not given),-,-,40,-,-
C=CCN1C(=O)[C@H](CC(=O)NCc2cccs2)[C@@]2(C(=O)OCC)CCCC=C12,.,.,.,.,-
COCCCn1c(C(=O)Nc2ccc3c(c2)OCO3)cc2c(=O)n3cccc(C)c3nc21,.,-,-,.,-
COc1ccc(-c2cc(C(=O)Nc3ccc(S(=O)(=O)Nc4onc(C)c4C)cc3)c3ccccc3n2)cc1OC,-,-,42,-,-
COc1ccc(C2CC(c3cccs3)=NN2C(=O)CSC2=NCCS2)cc1 (stereo not given),41,-,-,-,-
N#Cc1nc(-c2ccccc2Cl)oc1NCc1ccco1,-,-,-,-,-
COc1cc2c(cc1OC)-c1cc(NC3CCCCCC3)nc(=O)n1CC2,-,-,31,-,-
C[C@@H]1C=CC(=O)O[C@@H]1c1ccc(C(F)(F)F)cc1,-,.,.,92,.
COc1ccc(C=C(C#N)c2ccc(OC)cc2)cc1,.,-,-,.,-
CNc1ccc(-c2cccc(CO)c2)cn1,.,171,-,.,-
O=C(O)c1ccc(N/N=C/c2ccc(-c3ccc(Cl)cc3Cl)o2)cc1,-,-,-,-,-
SMILES,RecA intein inh,FBA Mtb inh,GDH-TPI counter,BJeLR lethal,PrPC TRFRET
CC(Oc1cc2oc(=O)c3c(c2cc1Cl)CCC3)C(=O)NCc1cccnc1 (stereo not given),-,-,-,-,-
COC(=O)C1CN(CCO)CCS(=O)(=O)N1Cc1cn(Cc2cccc(Cl)c2)nn1 (stereo not given),.,.,.,.,-
COc1cccc(-c2cc(C(=O)NCC3CCCO3)c3ccccc3n2)c1 (stereo not given),-,-,-,-,-
Cc1cccc[n+]1CCCCCCCCCC[n+]1ccccc1C,-,-,-,-,-
Nn1c(SCC(=O)Nc2nccs2)nnc1-c1cc(-c2ccc(Cl)cc2)n[nH]1,.,.,.,.,-
CCNC(=S)N/N=C/c1ccc(OCc2ccc(C(=O)OC)cc2)cc1,-,-,33,-,-
COc1ccc(-c2cc(=O)oc3cc(O)ccc23)cc1,-,-,-,-,-
COC(=O)c1c(NC(=O)c2ccc([N+](=O)[O-])o2)sc2c1CCN(C(C)C)C2,-,-,-,-,-
O=C(NCc1ccco1)c1cc2ccccc2o1,-,-,-,-,-
CN(C)CCCNc1oc(-c2ccc(Cl)cc2)nc1C#N,-,173,-,-,-
O=C(O)c1ccc(N/N=C/c2ccc(-c3cccc(Cl)c3)o2)cc1,-,-,46,-,-
O=C(/C=C/c1ccco1)N1CCN(c2ccc(F)cc2)CC1,-,-,-,-,-
C=CCCC1CN(Cc2ccc(OC)cc2)S(=O)(=O)c2c(cccc2N(C)S(=O)(=O)c2ccc(C)cc2)O1 (stereo not given),.,.,.,.,-
